The text below walks through data of article PMC7862700, “An all-to-all approach to the identification of sequence-specific readers for epigenetic DNA modifications on cytosine”.

Holding throughout (experiment): DAPPL (digital affinity profiling via proximity ligation, sequencing); 10 mM Tris-HCl pH 7.5, 50 mM NaCl, 1 mM DTT, 4% glycerol, room temperature, 30 min; GST-TFs on glutathione beads, 16-mer random dsDNA library, 0.1% formaldehyde crosslink after washing; high values mean tight binding
Experiment [1] deals with T1, FLI1 (Homo sapiens, UniProt Q01543 1-452).
T1 sequence: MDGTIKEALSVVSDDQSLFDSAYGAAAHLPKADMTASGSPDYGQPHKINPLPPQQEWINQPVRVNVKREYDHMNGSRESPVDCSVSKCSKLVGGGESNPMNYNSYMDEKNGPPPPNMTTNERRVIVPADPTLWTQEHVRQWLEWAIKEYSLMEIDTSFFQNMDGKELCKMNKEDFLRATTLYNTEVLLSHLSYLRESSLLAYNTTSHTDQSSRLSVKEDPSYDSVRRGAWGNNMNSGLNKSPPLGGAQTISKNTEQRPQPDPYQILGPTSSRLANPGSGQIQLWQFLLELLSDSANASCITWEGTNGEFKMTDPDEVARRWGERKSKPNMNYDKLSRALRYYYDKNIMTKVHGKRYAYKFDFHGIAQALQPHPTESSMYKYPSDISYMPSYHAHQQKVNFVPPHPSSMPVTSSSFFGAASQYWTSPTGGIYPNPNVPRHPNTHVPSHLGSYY
To be noted: protein: recombinant; tags: N-terminal GST; dsDNA, one strand shown. The gist of the method: (§1)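 Beads coated with glutathione captured GST-fused human transcription factors that had been expressed in yeast, and the factors were then given DNA barcodes and pooled with a tag-only sample. The pools were incubated with 200 nmole of a random double-stranded 16-mer DNA library in Tris/NaCl/DTT/glycerol buffer for 30 min at room temperature, washed, crosslinked with 0.1% formaldehyde and proximity-ligated with BsaI/T4 ligase at 37 °C for 1 h. PCR amplification and Illumina NextSeq500 sequencing came last. Binding signal is each hexamer's read frequency for a factor divided by its frequency for the tag-only sample.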

For experiment [2], the target named is T2, GABPA (Homo sapiens, UniProt Q06546 1-454).
T2 sequence: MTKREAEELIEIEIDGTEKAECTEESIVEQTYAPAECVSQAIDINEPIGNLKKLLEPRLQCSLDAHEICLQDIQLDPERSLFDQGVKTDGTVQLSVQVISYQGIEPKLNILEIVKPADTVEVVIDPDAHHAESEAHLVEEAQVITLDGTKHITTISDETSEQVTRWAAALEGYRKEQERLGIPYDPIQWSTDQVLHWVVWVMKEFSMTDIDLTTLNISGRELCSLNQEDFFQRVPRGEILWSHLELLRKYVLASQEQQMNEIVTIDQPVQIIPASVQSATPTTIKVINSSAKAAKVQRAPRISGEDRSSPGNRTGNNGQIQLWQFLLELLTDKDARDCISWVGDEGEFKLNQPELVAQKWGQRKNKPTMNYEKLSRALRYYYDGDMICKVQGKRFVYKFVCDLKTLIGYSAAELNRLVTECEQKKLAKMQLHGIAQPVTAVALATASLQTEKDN
To be noted: protein: recombinant; tags: N-terminal GST; dsDNA, one strand shown. The method, boiled down:
as §1

Experiment [3] addresses T3, ERG (Homo sapiens, UniProt P11308 1-479).
T3 sequence: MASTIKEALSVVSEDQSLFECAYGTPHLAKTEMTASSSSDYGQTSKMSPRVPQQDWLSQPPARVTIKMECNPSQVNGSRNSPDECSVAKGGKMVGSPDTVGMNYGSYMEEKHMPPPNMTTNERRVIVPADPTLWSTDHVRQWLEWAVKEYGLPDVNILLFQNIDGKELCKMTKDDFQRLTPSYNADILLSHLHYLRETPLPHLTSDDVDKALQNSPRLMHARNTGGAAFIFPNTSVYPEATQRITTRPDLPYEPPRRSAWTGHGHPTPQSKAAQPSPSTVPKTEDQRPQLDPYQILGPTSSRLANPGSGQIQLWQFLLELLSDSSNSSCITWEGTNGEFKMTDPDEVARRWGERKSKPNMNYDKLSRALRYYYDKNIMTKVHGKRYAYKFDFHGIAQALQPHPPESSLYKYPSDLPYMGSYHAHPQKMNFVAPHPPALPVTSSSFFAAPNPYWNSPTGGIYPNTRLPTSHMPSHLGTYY
Particulars: protein: recombinant; tags: N-terminal GST; dsDNA, one strand shown. The gist of the method:
as §1

The target in experiment [4] is SPI1 (Homo sapiens, UniProt P17947 1-270). To be noted: protein: recombinant; tags: N-terminal GST; dsDNA, one strand shown. The method, boiled down:
as §1

The target in experiment [5] is SPIB (Homo sapiens, UniProt Q01892 1-262). Particulars: protein: recombinant; tags: N-terminal GST; dsDNA, one strand shown. The gist of the method: as §1
SPIB, sequence (Q01892 whole entry): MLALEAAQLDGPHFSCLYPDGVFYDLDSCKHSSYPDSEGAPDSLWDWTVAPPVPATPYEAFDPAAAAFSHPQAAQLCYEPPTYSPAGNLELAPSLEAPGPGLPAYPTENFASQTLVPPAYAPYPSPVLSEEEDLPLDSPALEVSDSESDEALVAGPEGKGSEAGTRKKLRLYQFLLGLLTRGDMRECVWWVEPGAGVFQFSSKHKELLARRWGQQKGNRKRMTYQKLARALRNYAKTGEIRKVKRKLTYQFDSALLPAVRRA
For experiment [6], the target named is T4, ELK3 (Homo sapiens, UniProt P41970 1-407).
T4 sequence: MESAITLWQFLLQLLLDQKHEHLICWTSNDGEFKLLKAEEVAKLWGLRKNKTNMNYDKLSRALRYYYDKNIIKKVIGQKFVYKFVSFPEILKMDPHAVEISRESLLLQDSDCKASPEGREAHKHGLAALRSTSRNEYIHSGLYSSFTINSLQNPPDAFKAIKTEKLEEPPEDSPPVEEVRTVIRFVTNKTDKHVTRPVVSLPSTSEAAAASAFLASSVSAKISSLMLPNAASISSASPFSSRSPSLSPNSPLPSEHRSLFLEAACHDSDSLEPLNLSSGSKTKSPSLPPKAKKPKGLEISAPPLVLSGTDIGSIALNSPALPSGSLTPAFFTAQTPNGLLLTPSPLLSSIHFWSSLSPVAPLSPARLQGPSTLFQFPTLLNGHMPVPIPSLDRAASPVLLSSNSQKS
Particulars: protein: recombinant; tags: N-terminal GST; dsDNA, one strand shown. The method, boiled down: as §1

The target in experiment [7] is ETV5 (Homo sapiens, UniProt P41161 1-510). Particulars: protein: recombinant; tags: N-terminal GST; dsDNA, one strand shown. The method, boiled down: as §1
ETV5, sequence (P41161 whole entry): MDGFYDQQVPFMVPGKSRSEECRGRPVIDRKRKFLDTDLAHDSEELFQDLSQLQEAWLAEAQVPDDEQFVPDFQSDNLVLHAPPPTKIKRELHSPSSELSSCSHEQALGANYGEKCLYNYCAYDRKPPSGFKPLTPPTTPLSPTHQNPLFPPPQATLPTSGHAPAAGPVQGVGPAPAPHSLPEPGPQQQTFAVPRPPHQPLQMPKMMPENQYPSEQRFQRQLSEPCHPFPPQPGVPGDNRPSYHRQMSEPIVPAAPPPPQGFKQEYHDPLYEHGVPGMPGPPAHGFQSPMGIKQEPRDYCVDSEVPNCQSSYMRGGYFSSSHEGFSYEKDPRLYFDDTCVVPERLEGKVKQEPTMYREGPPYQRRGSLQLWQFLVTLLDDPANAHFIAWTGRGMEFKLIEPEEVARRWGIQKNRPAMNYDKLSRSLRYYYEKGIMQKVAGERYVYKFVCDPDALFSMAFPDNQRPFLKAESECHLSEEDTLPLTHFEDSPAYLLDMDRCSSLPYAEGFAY
The target in experiment [8] is HSF1 (Homo sapiens, UniProt Q00613 1-529). To be noted: protein: recombinant; tags: N-terminal GST; chain copies: 3; dsDNA, one strand shown. The gist of the method:
as §1

Experiment [9] has as its target T5, SPIC (Homo sapiens, UniProt Q8N5J4 1-248).
T5 sequence: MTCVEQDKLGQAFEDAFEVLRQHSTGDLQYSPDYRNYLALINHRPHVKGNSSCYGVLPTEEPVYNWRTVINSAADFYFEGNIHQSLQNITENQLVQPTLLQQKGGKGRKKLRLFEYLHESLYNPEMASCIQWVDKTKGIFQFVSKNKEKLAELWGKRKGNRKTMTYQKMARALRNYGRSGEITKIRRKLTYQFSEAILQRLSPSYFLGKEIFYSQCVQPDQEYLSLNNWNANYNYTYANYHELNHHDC
Particulars: protein: recombinant; tags: N-terminal GST; dsDNA, one strand shown. The gist of the method:
as §1

The target in experiment [10] is ELF4 (Homo sapiens, UniProt Q99607 1-663). Particulars: protein: recombinant; tags: N-terminal GST; dsDNA, one strand shown. The method, boiled down:
as §1

The target in experiment [11] is T6, ELK4 (Homo sapiens, UniProt P28324-2 1-405).
T6 sequence: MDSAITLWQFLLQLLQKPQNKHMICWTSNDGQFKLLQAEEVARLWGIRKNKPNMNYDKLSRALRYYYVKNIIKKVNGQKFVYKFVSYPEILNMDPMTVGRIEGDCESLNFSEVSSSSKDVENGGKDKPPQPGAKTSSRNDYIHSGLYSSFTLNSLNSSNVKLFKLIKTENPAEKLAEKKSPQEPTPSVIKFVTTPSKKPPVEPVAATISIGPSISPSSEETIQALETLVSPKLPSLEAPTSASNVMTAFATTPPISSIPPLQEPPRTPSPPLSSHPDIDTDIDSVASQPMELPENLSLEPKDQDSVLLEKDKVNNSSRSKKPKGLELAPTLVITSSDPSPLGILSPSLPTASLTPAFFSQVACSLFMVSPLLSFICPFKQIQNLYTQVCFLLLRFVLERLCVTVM
Particulars: protein: recombinant; tags: N-terminal GST; dsDNA, one strand shown. The gist of the method:
as §1

Experiment [12] has as its target T7, ETV2 (Homo sapiens, UniProt O00321 1-342).
T7 sequence: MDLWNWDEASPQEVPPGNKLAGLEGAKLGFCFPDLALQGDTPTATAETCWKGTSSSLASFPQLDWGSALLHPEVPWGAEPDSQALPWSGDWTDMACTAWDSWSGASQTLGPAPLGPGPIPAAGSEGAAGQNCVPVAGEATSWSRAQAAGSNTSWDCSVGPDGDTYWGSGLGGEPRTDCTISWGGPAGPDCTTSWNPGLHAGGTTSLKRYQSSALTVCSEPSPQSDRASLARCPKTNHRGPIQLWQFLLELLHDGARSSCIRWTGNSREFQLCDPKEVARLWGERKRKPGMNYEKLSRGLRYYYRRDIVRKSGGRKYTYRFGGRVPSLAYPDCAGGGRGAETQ
To be noted: protein: recombinant; tags: N-terminal GST; dsDNA, one strand shown. The method, boiled down:
as §1

Experiment [13] concerns the target T8, ELF3 (Homo sapiens, UniProt P78545 1-371).
T8 sequence: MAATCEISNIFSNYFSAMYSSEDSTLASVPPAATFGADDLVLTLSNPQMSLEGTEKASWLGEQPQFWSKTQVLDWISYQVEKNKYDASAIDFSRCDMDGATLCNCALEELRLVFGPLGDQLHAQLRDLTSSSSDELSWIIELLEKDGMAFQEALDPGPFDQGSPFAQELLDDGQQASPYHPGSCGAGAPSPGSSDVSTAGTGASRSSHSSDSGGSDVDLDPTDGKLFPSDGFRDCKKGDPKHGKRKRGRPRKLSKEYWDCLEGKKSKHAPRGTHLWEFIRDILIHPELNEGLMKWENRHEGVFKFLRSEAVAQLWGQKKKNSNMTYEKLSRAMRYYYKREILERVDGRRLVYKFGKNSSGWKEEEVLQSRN
Particulars: protein: recombinant; tags: N-terminal GST; dsDNA, one strand shown. The gist of the method:
as §1

The target in experiment [14] is CRX (Homo sapiens, UniProt O43186 1-299). Particulars: protein: recombinant; tags: N-terminal GST; dsDNA, one strand shown. The method, boiled down:
as §1

HSF1, sequence (Q00613 whole entry): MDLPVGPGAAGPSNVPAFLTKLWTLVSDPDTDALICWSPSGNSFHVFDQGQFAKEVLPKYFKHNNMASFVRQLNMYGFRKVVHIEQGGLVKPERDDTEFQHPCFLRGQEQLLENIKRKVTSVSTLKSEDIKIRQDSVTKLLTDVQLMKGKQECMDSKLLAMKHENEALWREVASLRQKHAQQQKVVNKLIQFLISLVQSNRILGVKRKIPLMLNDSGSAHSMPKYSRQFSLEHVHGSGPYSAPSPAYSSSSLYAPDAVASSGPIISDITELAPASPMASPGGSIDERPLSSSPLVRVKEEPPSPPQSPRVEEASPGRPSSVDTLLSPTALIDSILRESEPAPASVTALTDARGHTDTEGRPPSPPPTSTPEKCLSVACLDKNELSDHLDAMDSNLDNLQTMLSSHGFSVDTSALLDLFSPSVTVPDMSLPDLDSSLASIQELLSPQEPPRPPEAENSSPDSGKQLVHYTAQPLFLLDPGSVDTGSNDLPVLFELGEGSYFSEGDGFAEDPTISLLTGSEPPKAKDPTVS
ELF4, sequence (Q99607 whole entry): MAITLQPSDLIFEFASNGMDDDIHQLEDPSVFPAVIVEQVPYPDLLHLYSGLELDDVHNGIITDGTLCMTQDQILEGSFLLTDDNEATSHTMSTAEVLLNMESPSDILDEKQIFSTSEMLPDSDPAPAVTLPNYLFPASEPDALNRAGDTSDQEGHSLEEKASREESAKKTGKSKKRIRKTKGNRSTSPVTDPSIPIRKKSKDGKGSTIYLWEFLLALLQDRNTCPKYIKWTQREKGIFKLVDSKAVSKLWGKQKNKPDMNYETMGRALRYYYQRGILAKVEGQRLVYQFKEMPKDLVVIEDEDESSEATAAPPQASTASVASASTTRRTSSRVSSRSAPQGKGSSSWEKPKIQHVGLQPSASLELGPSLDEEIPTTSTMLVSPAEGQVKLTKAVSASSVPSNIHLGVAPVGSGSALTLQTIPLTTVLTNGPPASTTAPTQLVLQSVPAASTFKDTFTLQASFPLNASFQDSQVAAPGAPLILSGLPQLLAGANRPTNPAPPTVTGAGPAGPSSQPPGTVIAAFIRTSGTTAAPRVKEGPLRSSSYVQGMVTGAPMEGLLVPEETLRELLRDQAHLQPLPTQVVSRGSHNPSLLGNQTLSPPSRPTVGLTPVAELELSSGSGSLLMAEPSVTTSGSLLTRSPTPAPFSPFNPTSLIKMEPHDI
CRX, sequence (O43186 whole entry): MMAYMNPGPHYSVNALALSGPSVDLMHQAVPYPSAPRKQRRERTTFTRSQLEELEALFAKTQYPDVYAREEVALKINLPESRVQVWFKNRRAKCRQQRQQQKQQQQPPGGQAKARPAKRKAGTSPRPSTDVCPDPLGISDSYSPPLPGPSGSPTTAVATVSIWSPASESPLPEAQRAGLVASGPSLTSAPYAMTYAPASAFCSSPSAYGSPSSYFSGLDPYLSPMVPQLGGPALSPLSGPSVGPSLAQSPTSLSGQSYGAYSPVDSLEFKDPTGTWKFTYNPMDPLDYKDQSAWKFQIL

For the sequence GTTAAA, the binding signal in experiment [1] was 1.03 fold enrichment (6-mer frequency, TF over GST control); in [2], 1.01 fold enrichment (6-mer frequency, TF over GST control); in experiment [3], 1.03 fold enrichment (6-mer frequency, TF over GST control); in experiment [4], 1.08 fold enrichment (6-mer frequency, TF over GST control); in experiment [5], 1.07 fold enrichment (6-mer frequency, TF over GST control); in [6] it was 1.01 fold enrichment (6-mer frequency, TF over GST control). In addition, the binding signal is 1.02 fold enrichment (6-mer frequency, TF over GST control) in experiment [7]; 1.01 fold enrichment (6-mer frequency, TF over GST control) in experiment [8]; 1.17 fold enrichment (6-mer frequency, TF over GST control) in experiment [9]; 1.07 fold enrichment (6-mer frequency, TF over GST control) in [10]; 1.04 fold enrichment (6-mer frequency, TF over GST control) in [11]; 1.11 fold enrichment (6-mer frequency, TF over GST control) in experiment [12]. For the same sequence, the binding signal in experiment [13] was 1.29 fold enrichment (6-mer frequency, TF over GST control); in [14], 1.27 fold enrichment (6-mer frequency, TF over GST control).
